Most compounds without a hit are left out; they make up all but 6.1% or so of the library.
D3 antag: qHTS of D3 Dopamine Receptor Antagonist: qHTS; D3R cells, DiscoveRx beta-arrestin luminescence, antagonist mode; hits give low values; max response, negative = inhibition, %; hit rate 2.5% among 360,000; AID 652054, 2013; in the data active = max response below about -50%; inconclusive = no clear call, values can overlap the other calls; also: % is scaled to controls: 0 for no effect and ±100 for the full control effect
Target sequence (P35462 whole entry, looked up): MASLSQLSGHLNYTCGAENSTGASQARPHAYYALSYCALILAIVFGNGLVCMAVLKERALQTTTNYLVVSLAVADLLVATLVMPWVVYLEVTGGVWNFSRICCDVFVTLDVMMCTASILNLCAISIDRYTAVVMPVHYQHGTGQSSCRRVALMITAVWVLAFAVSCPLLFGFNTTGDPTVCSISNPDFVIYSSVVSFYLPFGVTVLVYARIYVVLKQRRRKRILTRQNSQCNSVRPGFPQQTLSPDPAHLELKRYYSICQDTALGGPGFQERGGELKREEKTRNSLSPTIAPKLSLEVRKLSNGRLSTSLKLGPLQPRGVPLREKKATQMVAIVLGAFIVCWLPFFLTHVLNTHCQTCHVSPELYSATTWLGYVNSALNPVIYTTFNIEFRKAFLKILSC
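Cells plated overnight at 1500 cells/well, then exposed to library compounds with dopamine controls for 90 minutes at 37 degrees C. DiscoveRx reagent added for 30–60 minutes at room temperature; luminescence read, quantitative HTS format.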
D1 PAM: Potentiators of Human D1 Dopamine Receptor: qHTS. potentiation, % at 10 µM. hit rate 0.036% among 360,000. D(1A) dopamine receptor (Homo sapiens), P21728. HEK293 TREx D1 cells, calcium flux, dopamine EC20 potentiation; in the data active = potentiation above about 30%; also: 0% is about no effect
D1 antag: Antagonist of Human D 1 Dopamine Receptor: qHTS; D(1A) dopamine receptor (Homo sapiens), P21728; HEK293 TREx D1 cells, calcium flux, dopamine EC80; hits give low values; activity change, negative = inhibition, % at 10 µM; hit rate 3.2% among 360,000; AID 504652, 2011; in the data active = activity change below about -30%; also: % is scaled to controls: 0 for no effect and ±100 for the full control effect
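Using tetracycline-induced force-coupled D1 Hek293 cells and a calcium dye, signals were followed for 180 s after compound, then for 180 s after EC80 dopamine, to detect inhibitors.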
DRD3 agonist: qHTS of D3 Dopamine Receptor Agonist: qHTS; max activation, %; D3R DiscoveRx beta-arrestin cells, luminescence, 90 min; hit rate 0.58% among 410,000; D(3) dopamine receptor (Homo sapiens), P35462; in the data active = max activation above about 30%; also: 0% is about no effect
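Cells at 1500/well, incubated overnight, then treated with pinned compounds (dopamine as control) for 90 min at 37 degrees C. DiscoveRx reagent added for 30 - 60 minutes at room temperature; luminescence read.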
D1 agonist: Allosteric Agonists of the Human D1 Dopamine Receptor: qHTS; HEK293 T-REx D1 cells, calcium flux, agonist mode; activation, % at 2 µM; D(1A) dopamine receptor (Homo sapiens), P21728; hit rate 1% among 360,000; in the data active = activation above about 30%; also: 0% is about no effect
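Inducible HEK293 T-REx D1 cells, force-coupled to calcium signalling, were plated at 4000 cells/well with tetracycline and held overnight at 30 C. After no-wash calcium dye loading, compound-evoked calcium rise over 180 s flagged agonists.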
* marks the source's active call; other numbers are inactive results; ? = inconclusive; nt = no result given; ! = a repeat was not active.

SMILES	D3 antag	D1 PAM	D1 antag	DRD3 agonist	D1 agonist
N#C/C(=N/Nc1ccc(OC(F)(F)F)cc1)C(N)=S	10	-4	-30*	18	40*
COc1ccccc1CNC(=O)c1cnc2sc(N3CCCCCC3)nn2c1=O	nt	-1	8	6	-1
COc1cc(C(=O)N2CCNC(=O)C2CC(=O)Nc2ccc(C)c(C)c2)cc(OC)c1OC (stereo unspecified)	nt	-4	-7	8	-1
O=C(COC(=O)COc1cccc(F)c1)NCCC1=CCCCC1	-18	-4	-32*	16	0
Cc1ccnc(NC(=O)COC(=O)C23CC4CC(CC(C4)C2)C3)n1	2	-3	-13	1	5
O=C(O)CCCNc1cc(N2CCN(C(=O)c3ccco3)CC2)c2noc3c2c1C(=O)c1ccccc1-3	3	-3	5	6	1
Oc1c(Br)cc(Br)cc1C=NCc1ccccc1	-57*	-2	-14	-28	4
CC1(C)Cc2ccccc2-c2nnc(-c3ccco3)n21	-52*	-3	0	-6	0
CC(=O)N[C@@H]([C@@H](O)[C@H](O)[C@H](O)CO)[C@@H](O)CC(=O)C(=O)O	nt	nt	nt	8	nt
CC(C)Oc1ccc(CNC(=O)C2CCCCN2S(=O)(=O)c2ccc(F)cc2)cc1 (stereo unspecified)	nt	-6	-40*	-7	4
CCS(=O)(=O)c1ncc(N(Cc2cccc(F)c2)Cc2ccco2)c(C(=O)Nc2ccccc2Cl)n1	nt	2	6	8	1
CC1(C(=O)NCc2cccs2)Cc2c(-c3ccc(C(N)=O)cc3)ccnc2O1 (stereo unspecified)	-71*	nt	nt	-8	nt
C=C(C)CC(NCc1ccco1)c1ccc(OC)cc1 (stereo unspecified)	28	4	-36*	-15	5
CCc1nnc(SCc2ccc(F)cc2Cl)c2cc3sc(C)cc3n12	nt	-4	7	-11	3
CCOc1ccc(CCNC(=O)c2ccc3c(=O)[nH]c4c(C(=O)NC(C)C)sc(=S)n4c3c2)cc1	27	-6	-29	3	2
CCc1ccc(NC(=O)N(Cc2ccc(C)cc2)Cc2cccn2-c2nnc(N3CCCC3=O)s2)cc1	nt	-5	-3	-4	2
CCOC(=O)c1ccc(NC(=O)CSc2cn(CC(=O)N3CCCC3)c3ccccc23)cc1	nt	-2	2	3	1
CC(=O)Nc1ccccc1-c1nc2ccccc2n(CC(=O)Nc2cccc(C)c2C)c1=O	nt	-3	0	3	4
COc1ccc(C(=O)c2oc3ccccc3c2NC(=O)c2nc(SC)ncc2Cl)cc1Cl	nt	-1	7	7	3
CC(=O)c1ccc(NC(=S)N2CCCC2)cc1	2	1	18	3	5
O=C1C2C3C=CC(C3)C2C(=O)N1/N=C/c1cc(Br)cc([N+](=O)[O-])c1O (stereo unspecified)	-68*	-11	-10	-17	8
Cc1cn(C)c(CC(=O)NCc2ccc(F)cc2)c1C(=O)O	nt	-3	27	9	3
COc1ccc(N2CCN(C(=O)c3cccc(NC(=O)c4nsc5ccccc45)c3)CC2)cc1	nt	0	-2	18	0
COc1ccc(C(=O)N2CCN(Cc3cc(=O)n4nc(-c5ccccc5C)sc4n3)CC2)cc1OC	nt	-2	17	-7	0
O=C1CN(S(=O)(=O)c2ccc3c(c2)OCCO3)CCN1S(=O)(=O)c1c(F)cccc1F	nt	5	0	nt	8
SMILES	D3 antag	D1 PAM	D1 antag	DRD3 agonist	D1 agonist
OCC1(CC2CCCCO2)CCN(C/C=C/c2ccccc2)CC1 (stereo unspecified)	-68*	-1	-18	-13	18
CCOc1ccc(CCNC(=O)c2ccc3c(c2)N(Cc2ccccc2F)C(=O)c2ccccc2S3=O)cc1OCC (stereo unspecified)	nt	-1	-12	-7	1
NC(=S)N/N=C/c1ccc(-c2ccc([N+](=O)[O-])cc2)o1	-22	2	2	-2	1
CC(c1ccccc1C(O)(c1ccccc1)c1ccccc1)N(C)C (stereo unspecified)	-21	-3	-39*	3	100*
CN(C)CCNC(=O)c1ccc2c(=O)n(Cc3ccc(Cl)cc3)c(=S)[nH]c2c1	-58*	-1	-3	1	6
CC1=NN(C(=O)Cc2ccc([N+](=O)[O-])cc2)C(O)(C(F)(F)C(F)(F)F)C1 (stereo unspecified)	?	-1	-26	-11	9
COc1cc2c(cc1OC)C1(CCCC1)CNC2c1cccc([N+](=O)[O-])c1 (stereo unspecified)	-77*	-2	9	-35	0
Cc1nn(C(C)C(=O)Nc2ccccc2C(F)(F)F)c(=O)c2c1sc1ccccc12 (stereo unspecified)	nt	-3	-47*	-12	1
CCOC(=O)c1ccc(NC(=O)c2csnn2)cc1	nt	-2	11	2	-2
CCn1c(SC(C)C)nnc1-c1c[nH]c2ccccc12	-16	nt	-31*	-8	2
COc1cccc(-n2c(=O)c3sccc3n(Cc3cc(=O)n4cc(Cl)ccc4n3)c2=O)c1	nt	0	-32*	7	-1
CC(=O)c1ccc(NC(=O)Nc2ccc(Cl)cc2)cc1	11	-5	-35*	0	30
Cc1cc(NC(=O)CCSc2nc(-c3ccco3)cc(C(F)(F)F)n2)no1	-4	-4	-13	7	55*
O=S1(=O)N=C(N2CCN(Cc3ccccc3)CC2)c2ccccc21	-18	-6	7	-4	1
CCOc1ccc(Cl)cc1CNCCCSc1nc(C)cc(C)n1	-17	-7	-38*	-6	21
CCS(=O)(=O)c1nc(S(=O)(=O)c2ccc(Cl)cc2)c(N2CCN(C)CC2)s1	-75*	-2	40	-20	2
C/C(=N\NC(=O)c1cc(C)nc2ccccc12)c1ccco1	4	-4	nt	6	-1
c1ccc2c(c1)nc(NCc1ccc3c(c1)OCO3)n2CCN1CCOCC1	-20	-7	-30*	-3	0
O=C(NCCc1ccc(C(F)(F)F)cc1)C1CCC(=O)N(CCCN2CCCC2=O)C1 (stereo unspecified)	2	-9	-40*	0	0
COC(=O)c1scc(C#N)c1N/N=C(\C#N)S(=O)(=O)c1ccc(Cl)cc1	-7	-5	-32*	11	18
Cc1cccc(N=Cc2cc3c(cc2[N+](=O)[O-])OCO3)c1	-18	-3	16	-1	1
O=C(Nc1cccc2ccccc12)N(CCO)C1CCS(=O)(=O)C1 (stereo unspecified)	-12	3	-71*	4	-2
COc1ccc(Nc2oc(COc3ccc(OC)cc3)nc2C#N)cc1	3	-13	-34*	-1	1
CC(C)CNS(=O)(=O)c1ccc(CCC(=O)N2CCN(Cc3ccc4c(c3)OCO4)CC2)cc1	143	-2	-33*	1	16
CC(C)(C)OC(=O)N1CCC(c2c(C(=O)NCc3ccco3)cnn2-c2ccccc2)CC1	nt	1	-7	5	1
